ClpP mod = qHTS Assay for Activators of ClpP; ATP-dependent Clp protease proteolytic subunit (Bacillus subtilis (strain 168)), P80244; purified B. subtilis ClpP, FRET peptide cleavage, 20 min; Potency, µM (series often up to 57.5 µM), inactives show at the top dose activity change, negative = active; actives 1.9% (n = 340,000); AID 651965, 2013; active = well fitted falling curve with a large enough effect; inconclusive = small, poorly fitted or top-dose-only effect; inactive = no such curve, though single readings can be large or run the other way; also: potency is read from the fitted curve at half-maximal effect; the source files actives as falling curves though it sought activators and does not explain the sign; nearly all actives have a fitted effect of over 65% in size
Target sequence (P80244 whole entry, looked up): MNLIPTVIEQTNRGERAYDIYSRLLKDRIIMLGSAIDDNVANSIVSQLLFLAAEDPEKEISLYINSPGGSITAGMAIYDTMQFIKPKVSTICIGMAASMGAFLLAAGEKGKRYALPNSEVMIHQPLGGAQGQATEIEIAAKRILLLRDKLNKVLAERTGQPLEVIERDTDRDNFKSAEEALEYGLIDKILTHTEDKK
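Buffer: 100 mM Tris/HCl pH8, 100 mM KCl, 0.05% low protease BSA, 2.5% glycerol, 0.01% Tween-20. ClpP 10 microg/mL final; 20 min RT; delta FRET normalized to ADEP and DMSO controls.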
IL-1B inflam inh = inflammasome signaling inhibition, IL-1 beta readout. AID 743279. THP-1 LPS/ATP IL-1B secretion, AlphaLISA, 16 h; active compounds read low. activity change, % at 57.5 µM. actives 4.7% (n = 360,000); in the data active = activity change below about -50%; inconclusive = mostly about -30% to -49%; also: % is scaled to controls: 0 for no effect and ±100 for the full control effect
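THP-1 cells pretreated 1 hr with compounds (up to 57.5 uM final), then stimulated with LPS (250 ng/mL final) plus ATP (1.25 mM final); secreted IL-1B measured by AlphaLISA after 16 hr, decreased signal indicating inhibition.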
D3 ag = activates the human D3 dopamine receptor; P35462; D3R DiscoveRx beta-arrestin cells, luminescence, 90 min; max activation, %; actives 0.58% (n = 410,000); AID 652048; in the data active = max activation above about 30%; also: 0% is about no effect
Target sequence (P35462 whole entry, looked up): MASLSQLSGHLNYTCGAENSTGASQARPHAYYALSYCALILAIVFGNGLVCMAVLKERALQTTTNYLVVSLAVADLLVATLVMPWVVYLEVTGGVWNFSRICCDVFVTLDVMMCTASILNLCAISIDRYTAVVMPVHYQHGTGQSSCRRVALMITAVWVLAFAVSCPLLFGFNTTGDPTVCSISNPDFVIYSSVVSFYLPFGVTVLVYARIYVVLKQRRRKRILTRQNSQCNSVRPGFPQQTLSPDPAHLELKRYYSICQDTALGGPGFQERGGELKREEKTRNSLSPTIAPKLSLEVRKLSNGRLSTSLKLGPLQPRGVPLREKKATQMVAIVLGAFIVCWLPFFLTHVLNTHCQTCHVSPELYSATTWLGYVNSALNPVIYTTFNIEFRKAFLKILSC
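Agonist mode: compounds and dopamine controls were applied to plated cells for 90 min at 37 degrees C after an overnight attachment at 1500 cells/well. Luminescent read-out followed 30 - 60 minutes at room temperature with DiscoveRx detection reagent.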
DRD3 antagonist = D3 dopamine receptor (human) antagonism | P35462 | max response, negative = inhibition, % | D3R cells, DiscoveRx beta-arrestin luminescence, antagonist mode; active compounds read low | actives 2.5% (n = 360,000); in the data active = max response below about -50%; inconclusive = no clear call, values can overlap the other calls; also: % is scaled to controls: 0 for no effect and ±100 for the full control effect
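Cells plated overnight at 1500 cells/well, then exposed to library compounds with dopamine controls for 90 minutes at 37 degrees C. DiscoveRx reagent added for 30–60 minutes at room temperature; luminescence read, quantitative HTS format.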
TDP1 cell noCPT = qHTS for Inhibitors of human tyrosyl-DNA phosphodiesterase 1 (TDP1): qHTS in cells in absence of CPT | DT40 Tdp1-/- hTDP1 cells, no CPT, ATP luminescence, 48 h | Potency, µM (top dose mostly 46.2 µM), for inactives: at the highest dose activity change, negative = growth inhibition, most hits filed as inhibitors | actives 15% (n = 420,000); also: potency is read from the fitted curve at half-maximal effect; % is scaled to controls: 0 for no effect and ±100 for the full control effect; nearly all actives have a fitted effect of over 55% in size
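Growth kinetics read by CellTiter-Glo luminescence after ≥48 hr at 37 °C. Cells: DT40 Tdp1-/- stably carrying human TDP1, 400 per well, compound exposure in the absence of CPT (DMSO vehicle).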
TDP1 cell CPT = growth inhibition of DT40 Tdp1-/-;hTDP1 cells with camptothecin (screen for TDP1 inhibitors). chicken DT40 Tdp1-/-;hTDP1 cells + 20 nM CPT, ATP luminescence, 48 h. Potency, µM (highest dose often 46.2 µM), for the others: at the highest dose activity change, negative = growth inhibition, usual class: inhibitors. AID 686979. actives 12% (n = 420,000); also: potency is read from the fitted curve at half-maximal effect; % is scaled to controls: 0 for no effect and ±100 for the full control effect; nearly all actives have a fitted effect of over 55% in size
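Chicken DT40 Tdp1-/- cells complemented with human TDP1, 400 cells/well, exposed to compounds plus 20 nM camptothecin for at least 48 h at 37 C; viability read as ATP content by CellTiter-Glo luminescence.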
Numbers without * were called inactive; u = inconclusive; x = no result given; [ ] = remark or other dose. Shown are actives, neighbours in structure and some others; about 21% of the full set was active somewhere. Unless noted, calls follow the shape of the dose curve; as a rule, active = well fitted inhibition curve with a large enough effect; inconclusive = small, poorly fitted or top-dose-only effect; inactive = flat fitted curve, though single readings scatter.

SMILES	ClpP mod	IL-1B inflam inh	D3 ag	DRD3 antagonist	TDP1 cell noCPT	TDP1 cell CPT
CC1CCCCN1Cc1c(O)ccc2c(=O)c(-c3ccc(Cl)cc3)coc12 (configuration not stated)	13µM*	u	6	61	18µM*	7.3µM*
COc1ccc(NC(=S)N2CCC(C(=O)c3ccc(Cl)cc3)CC2)cc1	1%	8	1	34	11%	6%
CCCCNC(=O)c1cccc(-n2c(C)nc3cccnc32)c1	3%	x	6	x	-28%	-4%
COc1ccc(-c2cn3c(n2)sc2cc(C(=O)NC4CCCc5ccccc54)ccc23)cc1 (configuration not stated)	3%	x	1	x	5.8µM*	8.2µM*
Fc1ccc(-c2csc3ncnc(N4CCN(Cc5ccccc5)CC4)c23)cc1	-3%	9	-6	-18	15µM*	21µM*
COc1cccc2c1C(CCCC(=O)O)CCC2 (configuration not stated)	x	111	-2	10	u	-23%
Cc1cccc(C)c1NC(=O)C1CCCN1S(=O)(=O)c1cccc2nsnc12 (configuration not stated)	1%	x	3	x	u	-27%
Cc1ccccc1OCC(=O)Nc1ccc(N2CCN(C)CC2)c(Cl)c1	x	u	-10	-11	15µM*	u
CCCCCCOC(=O)CC1CC(C(C)=O)C1(C)C (configuration not stated)	2%	-4	1	-4	u	0%
CCOC(=O)c1c(O)c2ccccc2n(C)c1=O	x	30	11	0	-6%	4%
Cc1cc(C)c2sc(NC(=O)c3ccc([N+](=O)[O-])o3)nc2c1	-3%	u	-1	u	u	u
O=C(c1csnn1)N1CCC[C@@]2(CCN(c3ccncc3)C2)C1	x	x	x	x	-11%	-3%
CCCCCCCCN1C(=O)[C@H](CC(=O)NCCC(C)C)C[C@@]2(C(=O)OC)CC(C)(C)CC=C12	-1%	-7	2	10	u	u
COc1ccc(NC(=O)C(=O)NCCN2CCN(C(=O)c3ccc(C(C)(C)C)cc3)CC2)cc1	7%	18	2	1	16µM*	16µM*
COc1cc(NC(=O)COc2cc(O)c3c(c2)OC(C)(C)CC3=O)cc(OC)c1	-2%	-5	-2	28	13µM*	16µM*
Cc1ccc(NC(=O)CN2C(=O)NC3(CCCCC3C)C2=O)cc1S(=O)(=O)N1CCCCC1 (configuration not stated)	-1%	-14	-1	-2	u	u
Cn1c(=O)c2[nH]c(COc3ccc(C(C)(C)C)cc3)nc2n(C)c1=O	3%	38	0	9	4.6µM*	8.2µM*
Cc1ccc(NS(=O)(=O)c2ccc3c(c2)CCC(=O)N3)cc1	2%	-12	7	13	1%	3%
Cc1ccc(S(=O)(=O)C2(C(=O)Nc3ccc(Cl)c(C(F)(F)F)c3)CC2)cc1	-1%	x	3	x	16µM*	u
CN(C)CCCN(Cc1cc2cc3c(cc2[nH]c1=O)OCO3)C(=S)Nc1cccc(Cl)c1	x	-102*	-6	-6	29µM*	u
CC(Oc1ccc(Cl)cc1Cl)c1nc(-c2ccc(NC(=O)c3ccncc3)cc2)no1 (configuration not stated)	-2%	0	7	43	8.2µM*	15µM*
O=C(CNC(=O)c1ccccc1)N/N=C/c1ccc([N+](=O)[O-])o1	2%	17	2	9	23µM*	9.2µM*
COc1cc(C[C@@H]2C(=O)OC[C@H]2Cc2ccc(OC)c(OC)c2)ccc1O	1%	3	19	44	2.6µM*	2.3µM*
CCc1nnc(NC(=O)c2cccc(C(=O)Nc3nnc(CC)s3)n2)s1	2%	76	5	6	0.021µM*	0.15µM*
CCN(Cc1ccncc1)Cc1ccc2c(c1)CN(C(=O)c1ccccc1-n1cccn1)CCO2	x	x	x	x	-12%	9%
SMILES	ClpP mod	IL-1B inflam inh	D3 ag	DRD3 antagonist	TDP1 cell noCPT	TDP1 cell CPT
O=[N+]([O-])c1cc(Br)c(O)c(/C=N/Nc2nnnn2-c2cccc3ccccc23)c1	-1%	21	-53	-85*	-4%	-16%
NNC(=O)c1sc2cc(C(F)(F)F)cnc2c1-c1ccccn1	x	34	0	-3	-1%	3%
CC1CCCC(C)N1C(=O)c1ccc(S(=O)(=O)NCc2ccco2)cc1 (configuration not stated)	x	31	25	21	23µM*	u
COc1cccc(NC(=O)C2CCN(c3nn4cc(-c5ccc(F)cc5)nc4s3)CC2)c1	-7%	x	-13	x	u	13µM*
O=C(Nc1ccc(S(=O)(=O)N2CCCCC2)cc1)C1CCCN(C(=O)c2ccc(Cl)cc2)C1 (configuration not stated)	2%	2	-4	-5	21µM*	u
Cc1nn(-c2ccccc2)c2nc(C3CC3)cc(C(=O)NCc3ccccc3Cl)c12	4%	x	6	x	23µM*	u
Cc1ccc(N=C2NC(=O)/C(=C\c3ccco3)S2)cc1	3%	0	2	9	u	-29%
CCOC(=O)c1ccccc1NC(=O)COC(=O)CCNS(=O)(=O)c1ccccc1	-14%	20	1	6	0%	3%
O=c1oc(-c2ccccc2Cl)nc2ccsc12	1%	48	-4	-16	15µM*	u
COc1ccc(-n2ccn(CC(=O)Nc3ccccc3C(F)(F)F)c(=O)c2=O)cc1OC	3%	x	6	x	-4%	-10%
Cc1cc(C)c(NC(=O)CSc2ccc(-c3sc(-c4ccccc4)nc3C)nn2)c(C)c1	-2%	x	6	x	15µM*	23µM*
Cc1cc(C(=O)N2CCCC(N3CCN(c4ccc(F)cc4)CC3)C2)c(C)o1 (configuration not stated)	-2%	-10	-8	7	18µM*	23µM*
COc1ccc(N(C)S(=O)(=O)c2cccc(C(=O)OCC(=O)N3CC(C)CC(C)C3)c2)cc1 (configuration not stated)	-2%	-27	7	11	21µM*	u
CC(=O)c1ccc(N2CCN(c3nc4c(S(=O)(=O)c5ccc(C)c(C)c5)nnn4c4ccc(Cl)cc34)CC2)cc1	-4%	x	-5	x	0%	0%
CCC1=NN(C(=O)c2cccnc2)C(O)(C(F)(F)F)C1 (configuration not stated)	1%	0	-7	-12	u	16µM*
CCSc1nnc(C)n1-c1ccc(C(=O)O)cc1	0%	14	-1	-56*	-2%	-25%
COc1ccc(NC(=O)C2(C)CCN2Cc2ccc(OC(C)C)cc2)cc1OC (configuration not stated)	0%	13	1	14	u	u
Cc1ccc(-c2[nH]ncc2C(=O)c2cccc(F)c2)c(O)c1	-14%	-7	3	0	15µM*	u

Screens: PubChem, National Center for Advancing Translational Sciences (NCATS)
